Measurements published in PubChem BioAssay (NCATS).
Where “and” joins values, the source holds several entries; their conditions need not be identical. Equal entries are not always repeated.

Test: qHTS drug screen for cell cycle checkpoint inhibitors in PARPi-resistant BRCA-mutant ovarian cancer cell lines. (AID 1963452)
Details: PEO1/OlaR viability, CellTiter-Glo luminescence, 96 h; measured here: PEO4 Z-AUC; stronger effect = lower value
How it was run: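 PEO1, PEO4 and PEO1/OlaR ovarian cancer cells, 600 per well, exposed 96 h at 37C to a dilution series. Viability read by CellTiter-Glo luminescence, normalized to DMSO and empty wells; activity summarized as Z-AUC.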
Nc1ccn([C@@H]2C(F)=C(CO)[C@@H](O)[C@H]2O)c(=O)n1 gave a Z-AUC of -0.408. Work on N#Cc1ccnc(N2C(=O)CC[C@H]2C(=O)N(c2cncc(F)c2)[C@H](C(=O)NC2CC(F)(F)C2)c2ccccc2Cl)c1 yielded a Z-AUC of 1.26. In the case of Cc1nnc(C(C)C)n1C1CC2CCC(C1)N2CC[C@H](NC(=O)C1CCC(F)(F)CC1)c1ccccc1 (stereo not given in full), the Z-AUC is reported as 1.24 and 0.375. Work on Cc1cc(Nc2ncc(Cl)c(Nc3ccccc3S(=O)(=O)C(C)C)n2)c(OC(C)C)cc1C1CCNCC1 yielded a Z-AUC of -0.548. C=Cc1cc(O)cc2nc(-c3ccc(O)c(F)c3)oc12 gave a Z-AUC of 0.548. CN1CC[C@@H](NC(=O)Nc2ccc(C#N)cc2)C[C@@H]1c1nc2ccccc2[nH]1 gave a Z-AUC of -1.25. With CCS(=O)(=O)N1CCC([C@@H](C)n2c(C)c(C(=O)NCc3c(OC)cc(C)[nH]c3=O)c3ccccc32)CC1 the Z-AUC was -0.124. CN1C(=O)N[C@@H](Cc2c[nH]c3c(Cl)cccc23)C1=O gave a Z-AUC of -0.721. Molecule O=C(O)c1ccc(CCCc2ccc(OCCc3ccc(F)cc3)cc2)o1 has a Z-AUC of 0.926. For CON(C)C(=O)N1N=C(c2cc(F)ccc2F)S[C@@]1(CCCN)c1ccccc1, the Z-AUC was -2.54. CCCOc1ccn2c(C(C)=O)cc(-c3ccccc3S(C)(=O)=O)c2c1 gave a Z-AUC of 1.78. In the case of COc1cc(N2CCC(O)CC2)ccc1Nc1cc(Nc2ccccc2S(=O)(=O)C(C)C)c2cc[nH]c2n1, the Z-AUC is reported as 0.959. Work on Cc1nc2c(-c3cnc(N)nc3)nc(N3CCOCC3)nc2n1C(C)C yielded a Z-AUC of -1.63. CN(NC(=O)CC(=O)NN(C)C(=S)c1ccccc1)C(=S)c1ccccc1 showed a Z-AUC of 1.36. In the case of CCOc1cc2ncc(C#N)c(Nc3ccc(OCc4ccccn4)c(Cl)c3)c2cc1NC(=O)/C=C/CN(C)C, the Z-AUC is reported as -0.0482. Molecule COc1cc2c(Nc3ccc(Cl)c(Cl)c3F)ncnc2cc1OCC1C[C@@H]2CN(C)C[C@@H]2C1 (stereo not given in full) has a Z-AUC of -0.609. For COc1ncc(-c2ccc3c(Nc4cc(Oc5cc(F)cc(F)c5)cc(C(=O)O)c4)c(S(=O)(=O)NC4CC4)cnc3c2)c(OC)n1, the Z-AUC was -0.317. With C[C@@H]1CCN(C(=O)CC#N)C[C@@H]1N(C)c1ncnc2[nH]ccc12 the Z-AUC was 1.24. Work on CCOC(=O)c1ccnc(CNCC(=O)N(CC)CCN(C)C)c1 yielded a Z-AUC of 0.779. With Cc1c(-c2ccnn2C)cc(C(=O)NCc2ccc(S(C)(=O)=O)cn2)c(=O)n1-c1cccc(C(F)(F)F)c1 the Z-AUC was -0.364. With Cc1cccc(-c2[nH]c(CNc3ccccc3F)nc2-c2ccc3ncnn3c2)n1 the Z-AUC was -0.0692. With OCc1ccccc1O[C@@H]1O[C@H](CO)[C@@H](O)[C@H](O)[C@H]1O the Z-AUC was 0.966. Work on CNc1nc(Nc2cnn([C@H]3CCN(C4COC4)C[C@@H]3F)c2Cl)ncc1C(F)(F)F yielded a Z-AUC of 0.0395. Work on O=C(NCC(=O)N1CC[C@H](NC2CCC(O)(c3ccc(-c4ncccn4)cn3)CC2)C1)c1cccc(C(F)(F)F)c1 (stereo not given in full) yielded a Z-AUC of -0.816. With COc1cc(N2CCC(N(C)C)CC2)ccc1Nc1ncc(Cl)c(Nc2ccccc2P(C)(C)=O)n1 the Z-AUC was -1.64. In the case of NCc1ccc(OCCCc2sc(-c3ccc4c(c3)/C(=N/Nc3nc5ccccc5s3)CCC4)nc2C(=O)O)cc1, the Z-AUC is reported as 0.501. Work on COc1ccc2cc(OCC3(C(=O)O)CN(C(=O)c4ccc(F)cc4)C3)ccc2c1 yielded a Z-AUC of 0.261. Work on Cc1nn(C)c2c1C(c1ccc(C(F)(F)F)cc1)C(C#N)=C(N)O2 (stereo not given) yielded a Z-AUC of 1.26. With O=C(O)C[C@H](O)C[C@H](O)/C=C/c1c(C2CC2)nc2ccccc2c1-c1ccc(F)cc1 the Z-AUC was -1.48. For CC(=O)c1cnc2ccc(-c3cc(Cl)c(O)c(Cl)c3)nc2c1NC1CCC(CN(C)C)CC1 (stereo not given), the Z-AUC was -1.3. For CO[C@@H]1COCC[C@@H]1N[C@@H]1CC[C@@](C(=O)N2CCc3ncc(C(F)(F)F)cc3C2)(C(C)C)C1, the Z-AUC was 1.12. With OC[C@H]1O[C@@H](n2cnc3c2NC=NC[C@H]3O)C[C@@H]1O the Z-AUC was 0.0721. CC(C)(O)CNc1nc(Nc2ccnc(C(F)(F)F)c2)nc(-c2cccc(C(F)(F)F)n2)n1 gave a Z-AUC of 0.79. In the case of C[C@H](CCC(=O)O)[C@H]1CC[C@H]2[C@@H]3[C@H](O)C[C@@H]4C[C@H](O)CC[C@]4(C)[C@H]3CC[C@]12C, the Z-AUC is reported as 0.917. Molecule Cc1ccc(C(=O)Nc2ccc(Oc3cc4cnn(C)c4cc3-c3cn[nH]c3)c(F)c2)c(=O)n1-c1ccc(F)cc1 has a Z-AUC of -0.211.
